Test results reported in the supplement of paper PMC6555819.

How the values were obtained:
Test in all cases: PBM binding z-score (relative to random genomic background probes); higher = stronger binding; sequences stand for … in GC…GCGATTGACAGCGTAGAATGAAGG
[1] = tested on: FXR:RXRa (NR concentration 270 nM, RXRa partner concentration 90 nM)
In short: (§1)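 For binding z-scores, the reference was random background probes on custom Agilent 4×180K protein-binding microarrays. These arrays were incubated 1 h with ligand-free nuclear receptor dimers in PBS pH 7.4, 2% milk, 0.02% Triton X-100, 1 mM DTT, 0.2 mg/mL BSA and 0.4 mg/ml salmon testes DNA. Fluorescence was scanned after antibody detection of each partner (one per run) and regression-normalized.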

[2] = tested on: LXRa:RXRa (NR concentration 270 nM, RXRa partner concentration 90 nM)
In short: as §1

[3] = tested on: LXRa homodimer (NR concentration 270 nM)
In short: as §1

[4] = tested on: LXRb:RXRa (NR concentration 270 nM, RXRa partner concentration 90 nM)
In short: as §1

[5] = tested on: LXRb homodimer (NR concentration 270 nM)
In short: as §1

[6] = tested on: PPARa:RXRa (NR concentration 270 nM, RXRa partner concentration 90 nM)
In short: as §1

[7] = tested on: PPARg:RXRa (NR concentration 180 nM, RXRa partner concentration 90 nM)
In short: as §1

[8] = tested on: PPARg:RXRa 270nM:90nM, anti-RXR (NR concentration 270 nM, RXRa partner concentration 90 nM)
In short: as §1

[9] = tested on: PPARg:RXRa 30nM:10nM, anti-RXR (NR concentration 30 nM, RXRa partner concentration 10 nM)
In short: as §1

[10] = tested on: PPARg:RXRa 90nM:30nM, anti-RXR (NR concentration 90 nM, RXRa partner concentration 30 nM)
In short: as §1

[11] = tested on: PPARg:RXRa DBDmut IVT, anti-RXR (DBD mutation: RXRa K156A/R161A, NR concentration 270 nM, RXRa partner concentration 90 nM)
In short: as §1

[12] = tested on: PPARg:RXRa IVT, anti-PPARg (NR concentration 270 nM, RXRa partner concentration 90 nM)
In short: as §1

[13] = tested on: PPARg DBDmut:RXRa IVT, anti-PPARg (DBD mutation: PPARg1 K132A/R137A, NR concentration 270 nM, RXRa partner concentration 90 nM)
In short: as §1

[14] = tested on: PPARg DBDmut IVT, anti-PPARg (DBD mutation: PPARg1 K132A/R137A, NR concentration 270 nM)
In short: as §1

[15] = tested on: PPARg homodimer (NR concentration 180 nM)
In short: as §1

[16] = tested on: PXR:RXRa (NR concentration 270 nM, RXRa partner concentration 90 nM)
In short: as §1

[17] = tested on: PXR homodimer (NR concentration 270 nM)
In short: as §1

[18] = tested on: RARa homodimer (NR concentration 270 nM)
In short: as §1

[19] = tested on: RARb:RXRa (NR concentration 270 nM, RXRa partner concentration 90 nM)
In short: as §1

[20] = tested on: RARa:RXR (NR concentration 270 nM, RXRa partner concentration 90 nM)
In short: as §1

Sequence	PBM binding z-score [1]	PBM binding z-score [2]	PBM binding z-score [3]	PBM binding z-score [4]	PBM binding z-score [5]	PBM binding z-score [6]	PBM binding z-score [7]	PBM binding z-score [8]	PBM binding z-score [9]	PBM binding z-score [10]	PBM binding z-score [11]	PBM binding z-score [12]	PBM binding z-score [13]	PBM binding z-score [14]	PBM binding z-score [15]	PBM binding z-score [16]	PBM binding z-score [17]	PBM binding z-score [18]	PBM binding z-score [19]	PBM binding z-score [20]
CAGACTAGGTCAAAGGTCAAAGTCGAGCCAACCA	8.06	6.96	4.82	7.09	2.54	7.49	13.9	10.9	13.4	13.3	7.65	8.8	3.31	3.18	5.71	7.16	1.95	2.03	5.64	–
ATCCAAAGGTCGAGGTGAGTATAGAGAAAGGGAA	4.69	4.08	0.242	3.36	0.755	4.91	4.74	4.86	1.7	3.57	0.646	2.87	1.42	1.42	1.71	2.84	0.536	1.18	4.43	–
ATATGTAGGTAACATCCGGGTCATTCAGGCTATG	1.82	2.79	0.798	2.48	0.596	4.36	5.15	4.17	1.8	3.15	6.71	7.04	2.61	1.59	1.75	3.14	2.16	0.771	1.66	–
CGTCCAAGGTCAAGGTGAGTGAAAGAGACTCGAA	7.1	4.92	0.292	3.92	0.281	5.71	5.33	5.61	2.05	4.04	3.35	3.92	0.375	0.105	3.6	3.6	0.642	1.04	5.22	–
TCTAGTTGGTTACGGAGGTCACACACGACGGGTA	2.67	3.44	3.06	3.14	1.06	3.67	2.59	3.61	3.44	3.42	1.85	2.98	1.22	0.724	3.22	4.22	1.44	2.34	3.25	–
CCGACTGGGGCAAAGGTTACCACACTCAGTACGA	1.86	1.89	0.137	2.27	-0.702	5.83	10.7	8.79	8.43	9.24	4.8	5.98	0.442	0.282	1.18	2.44	-0.0158	0.0195	2.54	–
TAGCCTAGGTCATGGGCCAGTTTACCACGCGAAC	4.52	3.85	0.503	2.26	-0.093	4.37	3.6	3.88	0.612	2.88	1.76	3.27	-0.261	-0.602	1.68	2.12	-0.368	-0.379	3.82	–
CGTCCAAGGTCAGATAGGTCAGTGAATGCCGAGT	5.44	3.81	1.77	3.45	0.397	4.33	2.66	3.09	0.662	1.9	1.9	2.41	-0.168	0.165	2.95	4.33	4.32	1.22	5.1	–
CGTCCAAGGTCAGTGAGGTCAGTGAATGCCGAGT	5.29	4.25	2.06	3.89	-0.0298	4.72	3.46	4.07	0.585	2.61	3.14	3.83	-0.101	-0.804	3.15	5.76	11.8	0.545	5.51	–
ATATGGAGGTTAGCTGGGGTCATTCAGACTAGGC	5.58	6.45	4.02	5.67	1.51	5.04	3.15	3.77	1.68	2.72	2.62	2.93	1.36	1.19	2.73	–	5.39	1.8	3.66	5.62
CGTCAAAGTTCAACTAAGGTAACTTAAAGCACGC	7.38	6.11	4.42	4.16	1.95	5.47	5.21	5.69	2.4	4.39	0.256	2.36	0.726	1.28	3.17	5.71	4.62	1.76	5.39	–
CACACTAGGTCAAGAGGTCAAAGTCCGCTTCCCG	7.5	6.61	7.43	5.8	2.67	6.33	9.41	7.85	7.67	8.14	7.22	7.67	2.76	1.84	7.46	6.33	3.75	3.81	5.28	–
CGTCAAAGTTCAACTAATGTAACGTAAAGCACGC	7.05	6.09	4.93	4.21	2.34	4.77	4.72	5.26	2.95	4.56	0.546	1.56	0.963	2.3	3.42	4.97	5.1	2.42	5.23	–
ACTAACAGGCCAAGGGTCACTCAAGATTAGTCCG	2.89	3.27	0.663	3.06	0.292	4.35	6.9	6.64	4.86	6.91	0.923	3.21	0.489	-0.189	3.04	3.56	0.163	1.2	3.57	–
ATGTGTAGGTTACATCCGGGTCATTCAGGCTATG	2.23	4.19	1.76	2.87	0.855	3.45	2.44	2.64	0.934	2.02	2.96	4.13	1.02	1.88	3.03	–	2.51	1.12	2.37	4.01
TAGCCTAGGTCACGGGCCAGTATACCACGCGAAC	5.68	4.12	0.223	3.33	-0.137	5.41	5.67	4.7	1.91	3.23	2.44	5.21	0.69	0.437	1.4	2.28	-0.694	0.351	4.59	–
CCGACGGGGGCAGAAAGGTTACCATACCATCCGG	2.77	2.96	0.333	4.22	3.55	3.93	1.68	3.06	0.967	2.16	0.901	2.55	3.18	2.71	2.43	–	2.06	0.566	–	3.91
ATCGAAAGGTCGTGAGGTGTGTATACAGAAAGGC	5.39	4.05	0.0507	3.03	0.423	4.94	3.6	3.97	1.61	2.81	0.0315	2.26	1.54	0.468	2.59	3.12	-0.215	0.71	3.97	–
CGAACGAGGTCAGAACAGGACAGTGAAGGATGAT	5.64	4.06	0.279	2.95	0.317	4.97	4.86	4.15	1.32	3.02	3.38	4.26	0.826	0.461	1.39	3.87	0.676	0.667	4.4	–
CTCCAAAGGTCGGTTGAGGTGAGTATACGGATAA	2.49	1.93	-0.152	1.71	-0.00126	2.95	1.01	1.64	0.12	0.875	0.32	1.01	0.267	-0.816	1.53	–	0.251	-0.204	3.18	2.58
GACACAGGGTCAGCTAGAGGCCAGAGTATGGAAA	4.61	2.62	-0.521	2.32	-0.984	4.57	3.5	3.17	0.295	1.71	0.69	1.9	-0.301	-0.892	1.74	2.92	-0.286	-0.561	4.26	–
CAAACTAGGTCACCGGAAAGTCAAAGTCCGCATG	4.54	3.74	0.834	2.79	0.685	5.64	9.52	7.27	5.72	7.23	8.88	9.33	3.21	3.47	2.67	2.14	0.0377	0.631	4.72	–
TCTCGGAGGTCACGAAGGTCAGAGCTTTCCAGAG	7.49	6.31	3.52	5.6	0.683	6.27	7.7	7.54	4.57	6.59	4.48	6.17	0.14	-0.128	4.35	–	9.02	1.11	–	6.63
CCTTGCGGGTCACTGACAGGTTATAGCATTTGGA	4.69	3.74	0.0362	2.95	-0.459	5.05	5.18	4.76	1.63	3.47	4.94	5.29	-0.0944	-0.215	2	3.05	-0.0222	0.173	3.63	–
GGAACGGGGGCAAGTTGATAGCAGAGTTTGATGG	3.27	2.87	0.913	4.45	7.1	4.02	3.2	4.52	2.09	3.58	4.41	5.53	10.8	12.6	2.77	–	2.97	2.02	3.54	2.7
GCTAGTAGGTCAGTAAAAGGTCACACACCGGTCG	4.98	5.45	5.31	5.01	1.21	5.55	7.3	6.72	4.43	6.42	7.2	7.29	3.2	3.78	6.95	5.97	1.43	2.9	5.4	–
TAGCCAAGGTCAGATCGGGCCAGTATACGCTATA	5.26	3.12	-0.0844	2.55	0.145	3.85	1.88	2.35	0.514	1.53	0.246	1.81	0.476	-0.254	1.38	–	-0.349	-0.193	4.3	2.61
CCTTACGGGCCACGAGGTTATAGCACGACGAGCG	0.333	0.406	-0.158	0.202	-0.806	1.44	1.29	0.67	-0.315	0.471	0.97	1.16	-0.462	-1.1	0.126	–	-0.12	-0.0676	1.15	1.06
AATACAGGGTCACTAGGCCCGAGTAGGTACGAAT	6.16	4.62	0.516	3.53	0.618	5.37	6.32	5.26	2.34	4.04	2.32	4.28	2.04	0.859	1.77	2.94	0.0617	0.416	4.14	–
CGTCCAAGGTCAGAGAGGTCATTGAATGCCGAGT	6.84	6.1	6.22	5.74	0.491	6.01	4.47	5.05	1.68	3.33	2.72	3.6	0.144	-1.01	2.82	–	13.6	0.848	–	6.68
